A short description of assay [1]: hit retest on RPL19A-GFP reporter strain – cell-based, S. cerevisiae, flow cytometry, cherry picks, mother/daughter gates, confirmation (AID 2270;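 active means GFP response below 50% of the DMSO control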). The settings on record: 3 h, at 10 µM, stronger effect = lower value, 100 = same GFP as DMSO wells.
Assay [2] is described as follows: yeast TOR pathway reporter LAP4-GFP change – cell-based, cherry picks, flow cytometry, mother/daughter gates, confirmation (AID 2271;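 active means GFP response above 150% of the DMSO control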;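 further: ratio of sample to DMSO plate mean so 100% equals DMSO level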). The settings on record: S. cerevisiae LAP4-GFP strain, 3 h, at 10 µM, stronger effect = higher value, 100 means same as DMSO control.
A short description of assay [3]: TOR pathway reporter MEP2-GFP, retest of hits – S. cerevisiae, flow cytometry GFP, cherry picks, confirmation (AID 2272;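 active means GFP response above 150% of the DMSO control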;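 further: ratio of well signal to plate DMSO mean so 100% equals DMSO level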). The settings on record: S. cerevisiae MEP2-GFP strain, 3 h, at 10 µM, stronger effect = higher value.
Assay [4] can be described thus: yeast AGP1-GFP fluorescence change, single-dose – cell-based, flow cytometry, S. cerevisiae, cherry picks, confirmation (AID 2273).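 Further: median GFP channel fluorescence over the whole cell population gate.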 The settings on record: S. cerevisiae AGP1-GFP strain, 3 h, at 10 µM.
Assay [5] can be described thus: TOR pathway CIT2 reporter hit retest – S. cerevisiae, GFP fusion, cherry picks, mother/daughter gates, confirmation (AID 2274). Conditions: S. cerevisiae CIT2-GFP strain, flow cytometry, 3 h, at 10 µM, stronger effect = higher value.
The nature of assay [6]: reduced mouse 2C T cell binding to pMHC/ICAM-1 vesicles – MLPCN validation set, flow cytometry, LFA-1/ICAM-1 modulator project, pilot screen (AID 2523;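 active means response below a set limit, under 55% cells CD8-positive and vesicle-bound, and CD8 cells' 90th-percentile brightness under 279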;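 on vesicle binding response: mean PE anti-B7-1 fluorescence of CD8+ cells relative to row control; 100% = QL9-loaded vesicles with DMSO vehicle in the same plate row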). The settings on record: 2C mouse CD8+ T cells, at 7 µM, stronger effect = lower value; double positive events: measured here: CD8+/vesicle+ event percentage.
Assay [7] addresses Integrin beta-1 (Homo sapiens) + Integrin alpha-4 (Homo sapiens) (UniProt P13612+P05556). Briefly: alpha4beta1 integrin LIBS antibody binding reduction – U937 cells, HUTS-21 mAb, flow cytometry, validation set, VLA-4 allosteric modulator project, pilot screen (AID 2674;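 active means inhibition above 50%, about 3 SD of the validation set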;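 further: antibody binding induced by the VLA-4 ligand LDV present at three times its Kd; 0% = LDV ligand with antibody and no compound and 100% = antibody without LDV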). The settings on record: HUTS-21 LIBS mAb binding, at 6.7 µM, stronger effect = higher value, binding induced by LDV ligand.

The nature of assay [8]: calorie-restriction mimetic ROS inhibitors, yeast – validation compound set, pilot screen (AID 2706;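 active means superoxide response below 65% of plate, a cut near 3 SD across the whole screen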;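 further: yeast exposed to compound for one week at 30 degrees C before staining; 100% = mean of all compound wells on the same plate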). The settings on record: S. cerevisiae aging, superoxide DHE fluorescence; at 10 µM, stronger effect = lower value.
Assay [9] concerns the target Beta-adrenergic receptor kinase 1 (Homo sapiens) (UniProt P25098). Put plainly: GRK2 binders displacing RNA aptamer, biochemical, validation, human GRK2, bead flow cytometry (AID 488806;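 active means aptamer binding inhibition above 30%, about 3 SD of noise from non-fluorescent compounds; inactive means inhibition at or below 30%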). Conditions: bead-bound GRK2, FAM-aptamer displacement, at 10 µM, stronger effect = higher value.
For assay [10], the target named is AP-2 complex subunit beta (Homo sapiens) (UniProt P63010). Put plainly: beta-arrestin/AP2 interaction blockers – biochemical, validation set, GST-AP2 beads, flow cytometry, pilot screen (AID 504541;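 active means inhibition above 54%, about 3 SD of non-fluorescent compounds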;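 further: AP2 carries R879A mutation and is captured from E. coli lysate; bead-bound FITC arrestin peptide fluorescence measuring arrestin peptide binding to AP2; 0% = DMSO wells and 100% = excess unlabeled arrestin peptide control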). Conditions: FITC arrestin peptide, at 10 µM, stronger effect = higher value, AP2 beta2 appendage fragment, R879A mutant.
Assay [11] can be described thus: cytosolic pH regulators acting via V-ATPase – S. cerevisiae, pHLuorin, HTS validation (AID 504600; in the data active means response above about 15%;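 further: plate controls were DMSO for no effect and reference compound for full effect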). The settings on record: V-ATPase proton transport, at 10 µM, stronger effect = higher value.
Assay [12] has as its system anti-desmoglein-3 scFv antibody binding to human DSG3. Briefly: blockers of pathogenic pemphigus antibody–desmoglein-3 binding – biochemical, validation compound set, bead-based, flow cytometry, pilot screen (AID 588368;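 active means binding below the plate cutoff, the plate median minus 3 SD, with a reading above zero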;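 further: signal is the median channel fluorescence of bead-bound GFP antibody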). Conditions: Protein G beads, DSG3-Fc, scFv-GFP binding, at 10 µM, stronger effect = lower value.
Assay [13] is described as follows: Nile Red efflux blockade in pump-expressing yeast – validation compound set, multiplex, phenotypic, pilot screen (AID 588506;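 active means efflux inhibition above 0.42, the validation set average plus 4 SD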;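 further: Nile Red retained in cells so higher fluorescence means more efflux inhibition; 0 = negative control wells and 1 = enniatin B 25 µM full block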). The settings on record: S. cerevisiae pump-expressing triplex, Nile Red efflux flow cytometry; at 10 µM; stronger effect = higher value; the pumps come from Candida albicans.
In assay [14] the target is ATP-binding cassette sub-family B member 6 (Homo sapiens) (UniProt Q9NP58). Put plainly: blockers of ABCB6-driven porphyrin uptake – K562-ABCB6 cells, flow cytometry, validation set, pilot screen (AID 588550;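 active means inhibition above the screen-wide mean plus 3 SD, about 51%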;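 further: 0% = DMSO wells and 100% = benzethonium chloride 70 µM positive control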). Conditions: K562-ABCB6 porphyrin accumulation, 1 h, at 10 µM, stronger effect = higher value.
A short description of assay [15]: AML differentiation inducers, ER-HoxA9 marrow cells – cell-based, GFP/MAC1 double positive, flow cytometry, validation set, primary screen (AID 588685;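 active means differentiation response of at least 50%, scaled between solvent and reference control, from cells with both markers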;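 further: compound exposure lasts four days before antibody staining and flow analysis; 0% = DMSO wells and 100% = 5 µM fulvestrant positive control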). Conditions: stronger effect = higher value, normalized: vehicle 0, fulvestrant 100.
Setting [16] is: measured here: daughter cell gate.
Where [17] appears, read: measured here: mother cell gate.
The mark [18] stands for this setting: measured here: daughter cell gate response.
Where [19] appears, read: measured here: mother cell gate response.

These results are taken from PubChem BioAssay.

Activity calls are given as the source filed them.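 How the source made its calls, unless noted: active means GFP response above 150% of the DMSO level; inconclusive means fewer than 70 events counted for a yeast strain; inactive means the rest.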

Chain of AP-2 complex subunit beta (Homo sapiens) (P63010 whole entry, looked up, the tested form may be a part, one chain of several): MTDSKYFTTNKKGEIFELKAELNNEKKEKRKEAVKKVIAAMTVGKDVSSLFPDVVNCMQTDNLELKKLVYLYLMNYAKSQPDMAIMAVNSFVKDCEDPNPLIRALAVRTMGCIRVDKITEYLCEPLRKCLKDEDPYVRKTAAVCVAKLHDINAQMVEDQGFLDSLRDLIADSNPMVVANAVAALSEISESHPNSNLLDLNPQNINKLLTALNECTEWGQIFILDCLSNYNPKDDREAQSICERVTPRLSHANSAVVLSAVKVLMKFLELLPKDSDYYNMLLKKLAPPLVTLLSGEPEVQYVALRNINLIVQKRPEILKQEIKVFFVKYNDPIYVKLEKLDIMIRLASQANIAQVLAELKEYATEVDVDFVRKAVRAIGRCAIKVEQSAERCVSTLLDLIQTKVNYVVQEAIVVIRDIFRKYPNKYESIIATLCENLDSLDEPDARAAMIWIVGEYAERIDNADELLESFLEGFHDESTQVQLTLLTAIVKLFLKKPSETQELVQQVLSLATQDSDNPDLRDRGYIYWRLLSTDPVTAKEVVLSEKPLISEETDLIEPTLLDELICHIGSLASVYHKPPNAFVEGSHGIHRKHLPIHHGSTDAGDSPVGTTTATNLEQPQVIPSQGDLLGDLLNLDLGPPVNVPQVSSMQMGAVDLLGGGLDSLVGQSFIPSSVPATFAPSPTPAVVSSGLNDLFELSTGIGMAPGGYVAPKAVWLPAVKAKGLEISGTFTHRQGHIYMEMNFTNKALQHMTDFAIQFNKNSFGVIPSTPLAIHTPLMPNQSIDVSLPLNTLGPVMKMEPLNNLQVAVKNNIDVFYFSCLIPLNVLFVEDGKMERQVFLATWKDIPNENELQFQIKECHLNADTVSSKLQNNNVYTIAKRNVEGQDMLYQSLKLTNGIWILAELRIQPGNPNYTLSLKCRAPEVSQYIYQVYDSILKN
Chain of Beta-adrenergic receptor kinase 1 (Homo sapiens) (P25098 whole entry, looked up): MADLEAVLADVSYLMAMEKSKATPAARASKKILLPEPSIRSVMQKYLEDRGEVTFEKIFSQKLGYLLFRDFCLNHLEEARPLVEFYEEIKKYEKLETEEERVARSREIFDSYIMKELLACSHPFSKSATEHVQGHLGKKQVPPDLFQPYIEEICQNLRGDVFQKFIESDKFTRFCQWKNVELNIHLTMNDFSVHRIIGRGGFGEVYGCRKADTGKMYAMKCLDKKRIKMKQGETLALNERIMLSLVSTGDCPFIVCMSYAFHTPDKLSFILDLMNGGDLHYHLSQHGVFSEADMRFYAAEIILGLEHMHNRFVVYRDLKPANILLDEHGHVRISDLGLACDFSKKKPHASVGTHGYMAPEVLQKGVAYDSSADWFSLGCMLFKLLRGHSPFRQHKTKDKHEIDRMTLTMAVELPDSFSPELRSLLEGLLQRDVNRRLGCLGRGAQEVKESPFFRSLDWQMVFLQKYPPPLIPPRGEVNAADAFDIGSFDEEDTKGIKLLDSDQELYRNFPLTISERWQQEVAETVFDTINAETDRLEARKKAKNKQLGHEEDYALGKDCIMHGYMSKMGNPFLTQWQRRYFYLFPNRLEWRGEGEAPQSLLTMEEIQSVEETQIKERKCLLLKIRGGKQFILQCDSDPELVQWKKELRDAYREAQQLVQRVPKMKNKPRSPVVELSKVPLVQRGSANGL
Chain of ATP-binding cassette sub-family B member 6 (Homo sapiens) (Q9NP58 whole entry, looked up): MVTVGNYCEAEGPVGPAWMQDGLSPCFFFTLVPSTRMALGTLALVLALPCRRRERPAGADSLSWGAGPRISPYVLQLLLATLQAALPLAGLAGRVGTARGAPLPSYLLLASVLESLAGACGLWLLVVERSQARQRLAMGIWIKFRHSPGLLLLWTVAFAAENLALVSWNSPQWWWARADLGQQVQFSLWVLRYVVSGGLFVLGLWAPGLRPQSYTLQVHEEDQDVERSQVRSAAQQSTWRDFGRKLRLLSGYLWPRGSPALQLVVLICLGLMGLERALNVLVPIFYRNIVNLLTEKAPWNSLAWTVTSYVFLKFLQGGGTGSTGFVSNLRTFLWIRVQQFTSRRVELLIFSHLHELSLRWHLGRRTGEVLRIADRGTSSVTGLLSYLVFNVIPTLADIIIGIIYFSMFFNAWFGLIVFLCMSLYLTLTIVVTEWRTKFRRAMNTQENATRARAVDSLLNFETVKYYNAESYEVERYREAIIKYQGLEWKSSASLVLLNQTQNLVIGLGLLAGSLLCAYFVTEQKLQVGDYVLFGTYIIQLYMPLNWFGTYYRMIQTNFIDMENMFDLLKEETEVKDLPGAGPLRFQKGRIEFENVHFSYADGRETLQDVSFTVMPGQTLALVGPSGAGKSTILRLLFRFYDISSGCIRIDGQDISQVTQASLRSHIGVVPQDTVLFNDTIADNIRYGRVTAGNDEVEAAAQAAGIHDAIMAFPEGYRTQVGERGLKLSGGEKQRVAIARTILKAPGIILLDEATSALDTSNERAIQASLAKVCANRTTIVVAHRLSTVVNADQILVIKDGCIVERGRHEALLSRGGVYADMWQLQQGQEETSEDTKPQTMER
Chain of Integrin beta-1 (Homo sapiens) + Integrin alpha-4 (Homo sapiens) (P05556 whole entry, looked up): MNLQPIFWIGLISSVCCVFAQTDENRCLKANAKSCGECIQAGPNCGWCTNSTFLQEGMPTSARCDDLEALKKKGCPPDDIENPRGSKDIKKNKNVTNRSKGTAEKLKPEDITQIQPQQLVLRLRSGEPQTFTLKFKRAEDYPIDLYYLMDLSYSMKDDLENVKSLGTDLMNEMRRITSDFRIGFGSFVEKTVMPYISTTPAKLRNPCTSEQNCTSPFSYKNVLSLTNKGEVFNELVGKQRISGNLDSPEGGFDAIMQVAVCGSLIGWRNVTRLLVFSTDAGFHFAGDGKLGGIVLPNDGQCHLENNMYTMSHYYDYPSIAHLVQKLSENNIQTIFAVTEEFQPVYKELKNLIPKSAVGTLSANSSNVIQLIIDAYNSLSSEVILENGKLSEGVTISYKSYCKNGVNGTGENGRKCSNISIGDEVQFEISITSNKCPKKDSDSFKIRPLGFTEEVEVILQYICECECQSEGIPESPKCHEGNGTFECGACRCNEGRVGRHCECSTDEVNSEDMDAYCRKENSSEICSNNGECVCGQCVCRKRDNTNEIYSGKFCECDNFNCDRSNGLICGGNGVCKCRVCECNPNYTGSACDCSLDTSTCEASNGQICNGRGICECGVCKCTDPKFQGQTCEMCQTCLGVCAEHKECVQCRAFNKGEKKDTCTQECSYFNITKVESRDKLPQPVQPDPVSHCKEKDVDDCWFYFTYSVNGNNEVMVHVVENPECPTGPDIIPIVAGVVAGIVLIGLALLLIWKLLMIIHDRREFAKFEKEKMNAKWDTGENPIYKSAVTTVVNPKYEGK
Chain of Integrin beta-1 (Homo sapiens) + Integrin alpha-4 (Homo sapiens) (P13612 whole entry, looked up): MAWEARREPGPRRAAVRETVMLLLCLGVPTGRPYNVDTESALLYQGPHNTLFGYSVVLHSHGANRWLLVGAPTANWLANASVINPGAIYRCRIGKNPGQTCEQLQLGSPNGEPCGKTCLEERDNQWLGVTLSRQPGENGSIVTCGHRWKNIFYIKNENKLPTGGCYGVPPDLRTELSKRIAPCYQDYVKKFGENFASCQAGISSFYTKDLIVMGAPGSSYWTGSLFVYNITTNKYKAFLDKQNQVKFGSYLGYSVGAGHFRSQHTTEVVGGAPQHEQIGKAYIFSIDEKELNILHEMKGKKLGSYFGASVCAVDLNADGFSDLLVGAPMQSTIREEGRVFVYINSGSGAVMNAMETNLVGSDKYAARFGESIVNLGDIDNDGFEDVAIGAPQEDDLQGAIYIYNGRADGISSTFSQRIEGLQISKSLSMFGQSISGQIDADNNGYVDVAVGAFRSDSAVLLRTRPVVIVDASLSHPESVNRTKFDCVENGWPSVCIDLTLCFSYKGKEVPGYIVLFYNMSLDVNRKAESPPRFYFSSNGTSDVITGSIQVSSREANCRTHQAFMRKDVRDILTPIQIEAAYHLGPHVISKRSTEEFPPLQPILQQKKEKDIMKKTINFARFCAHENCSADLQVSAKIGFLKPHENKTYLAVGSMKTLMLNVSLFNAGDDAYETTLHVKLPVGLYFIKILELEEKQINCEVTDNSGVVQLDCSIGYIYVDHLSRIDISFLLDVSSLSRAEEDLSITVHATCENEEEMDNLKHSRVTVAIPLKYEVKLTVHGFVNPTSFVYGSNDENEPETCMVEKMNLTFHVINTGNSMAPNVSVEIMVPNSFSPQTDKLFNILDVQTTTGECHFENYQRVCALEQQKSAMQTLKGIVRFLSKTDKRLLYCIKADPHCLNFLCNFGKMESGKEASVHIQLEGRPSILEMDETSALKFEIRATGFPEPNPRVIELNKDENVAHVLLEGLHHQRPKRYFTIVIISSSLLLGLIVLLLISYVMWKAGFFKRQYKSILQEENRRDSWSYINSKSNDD

As to `O=C(N/N=C/c1ccccn1)c1sc2ccccc2c1Cl`, the GFP response vs DMSO in [1] was 103% (inactive); in [1] (setting [16]), 94%; in [1] (setting [17]) it was 103%; in assay [3], 114% (inactive). Besides, the GFP response relative to DMSO in assay [2] is 118% (inactive); in assay [2] (setting [18]) it was 114%; in assay [2] (setting [19]), 126%. Also, the GFP response, % of DMSO is 99.3% (inactive) in assay [4], 84.7% (inactive) in assay [5], 88.9% in assay [5] (setting [16]) and 82.8% in assay [5] (setting [17]).

As to `COc1cc(SSc2cc(OC)cc([N+](=O)[O-])c2N)c(N)c([N+](=O)[O-])c1`, the GFP response vs DMSO in assay [1] was 89% (inactive); in assay [1] (setting [16]), 78.4%; in assay [1] (setting [17]), 80.4%; in assay [3], 118% (inactive). Also, the GFP response relative to DMSO is 265% (active) in assay [2], 153% in assay [2] (setting [18]) and 252% in [2] (setting [19]). The GFP response, % of DMSO in assay [4] was 124% (inactive); in assay [5], 145% (inactive); in assay [5] (setting [16]), 112%; in assay [5] (setting [17]) it was 143%.

As for `CCOc1c(Br)ccc2c1sc1nc[nH]c(=O)c12`, the GFP response vs DMSO in assay [1] is 101% (inactive); in assay [1] (setting [16]), 99.8%; in assay [1] (setting [17]), 100%; in assay [3] it was 103% (inactive). The GFP response relative to DMSO was 105% (inactive) in [2], 99% in assay [2] (setting [18]) and 108% in [2] (setting [19]). In addition, the GFP response, % of DMSO in assay [4] is 99.1% (inactive); in assay [5], 100% (inactive); in [5] (setting [16]) it was 97.6%; in assay [5] (setting [17]), 100%.

Turning to `CC(=O)c1cc(NC(=O)c2ccc(C)cc2)c(=O)oc1C`, the GFP response vs DMSO is 96.6% (inactive) in assay [1], 97.5% in assay [1] (setting [16]), 96% in assay [1] (setting [17]) and 104% (inactive) in assay [3]. In addition, the GFP response relative to DMSO is 105% (inactive) in [2], 104% in assay [2] (setting [18]) and 104% in [2] (setting [19]). Further, the GFP response, % of DMSO in assay [4] was 94.3% (inactive); in assay [5] it was 99.3% (inactive); in [5] (setting [16]), 100%; in [5] (setting [17]), 96.8%.

With `C/C(=N\NC(=O)c1ccc(Br)cc1)c1ccccc1`, the GFP response vs DMSO in assay [1] was 98% (inactive); in assay [1] (setting [16]), 97.9%; in assay [1] (setting [17]), 98%; in assay [3], 102% (inactive). Further, the GFP response relative to DMSO in assay [2] was 97.9% (inactive); in [2] (setting [18]), 99.2%; in assay [2] (setting [19]), 98.3%. Moreover, the GFP response, % of DMSO in assay [4] was 94.3% (inactive); in [5], 99.7% (inactive); in assay [5] (setting [16]), 99.1%; in [5] (setting [17]) it was 98.5%.

Turning to `CCCCC(=O)O[C@]1(C(=O)CO)CC[C@H]2[C@@H]3CCC4=CC(=O)CC[C@]4(C)[C@H]3[C@@H](O)C[C@@]21C`, the GFP response vs DMSO in assay [1] was 96.8% (inactive); in assay [1] (setting [16]) it was 96.4%; in assay [1] (setting [17]), 99%; in assay [3], 105% (inactive). Also, the values for the GFP response relative to DMSO in [2], in assay [2] (setting [18]) and in [2] (setting [19]) were 101% (inactive), 101% and 99.3%, respectively. Also, the GFP response, % of DMSO in [4] was 99.3% (inactive); in assay [5] it was 101% (inactive); in assay [5] (setting [16]), 101%; in assay [5] (setting [17]) it was 101%. For the same compound, the double positive events in assay [6] came out at 62.4%. Also, the vesicle binding response in assay [6] is 271% (inactive). Also, the inhibition in assay [7] was 4.42% (inactive); in [10], -7.47% (inactive); in [14], 9% (inactive). Moreover, the superoxide response (% of plate) in assay [8] is 83.1% (inactive). Further, the aptamer binding inhibition in assay [9] is 2% (inactive). Besides, the response in assay [11] is -1.11% (inactive). For the same compound, the binding (% of control) in [12] was 101% (inactive). In addition, in assay [13], the efflux inhibition (fraction of control) was 0.1 (inactive). Besides, the differentiation response in assay [15] was -6.66% (inactive).
